# Reference: PubChem BioAssay AID1956 (SRMLSC, 2009)
# In all, about 220,000 compounds went through this assay and about 10 (0.005%) were called active. No stated cut-off is given here; in the data, active means maximum fold increase above about 1.5; inconclusive means no clear call, values can overlap the other calls; inactive means below that; tested in PC3 cells. A selection follows.
# Experiment: compounds boosting herpes simplex virus growth – fold increase, host cell viability (AID 1956)
# Conditions: HSV replication augmentation in cells; fold increase: measured here: primary screen fold increase 10 uM, at 10 µM, stronger effect = higher value; maximum fold increase: at 0.098 µM, stronger effect = higher value; viability: measured here: host cell viability series, at 25 µM, stronger effect = lower value
SMILES,fold increase,outcome
COc1ccc(C#Cc2c(-c3ccc(OC)cc3)oc3ccc(-c4ccc5c(c4)OCO5)cc23)cc1,0.99,inactive
Cc1nc(-c2ccccc2)sc1C1(C)CC(c2cccnc2)=NO1 (stereo not given),0.85,inactive
COC(=O)c1sccc1NN1C(=O)c2ccccc2C1=O,1.18,inactive
COCCN1C2=C(COC(C)(C)C2)C(=S)NC1c1ccccc1 (stereo not given),0.95,inactive
O=C1N[C@@H](Cc2ccccc2)C(=O)N2[C@@H]3N(S(=O)(=O)c4ccc(F)cc4)c4ccccc4[C@]3(Br)C[C@@H]12,0.86,inactive
CCOC(=O)C[C@H]1c2ccc(C(F)(F)F)cc2S(=O)(=O)N1c1ccccc1,0.88,inactive
Cc1ccc(S(=O)(=O)N(C)C)cc1NC(=O)c1n[nH]c(=O)c2ccccc12,0.73,inactive
O=C(NCc1ccccc1)c1ccc(S(=O)(=O)Nc2cccc(C(F)(F)F)c2)cc1,0.83,inactive
O=C1CC(Cc2ccc(Cl)cc2)C(=O)N1c1cc(Cl)ccn1 (stereo not given),1.23,inactive
O=C(O)C(F)(F)C(NCc1ccccc1)c1ccccc1 (stereo not given),0.84,inactive
CCN(CC)CCNCC(=O)Nc1ccc(Oc2ccccc2)cc1,0.94,inactive
NS(=O)(=O)c1ccc(NC2=CC(c3ccc(F)cc3)N(c3ccc(S(N)(=O)=O)cc3)C2=O)cc1 (stereo not given),1.05,inactive
CC(C)(C)c1ccc(/C=C2\Oc3c(ccc(O)c3CN3CCN(CCO)CC3)C2=O)cc1,1.25,inactive
COc1ccc(CNC(=O)C2CC(c3ccc(C(F)(F)F)cc3)=NO2)cc1 (stereo not given),0.93,inactive
CCN(CC)c1ccc(NC(=O)C2CCC(CNc3c(N4CCCC4)c(=O)c3=O)CC2)c(C)c1 (stereo not given),1,inactive
COc1ccc(CCN2C(=O)N(c3ccc(OC)cc3)C(=O)C2CC(=O)Nc2ccc(OC)cc2)cc1 (stereo not given),0.88,inactive
COC(=O)c1ccc(C(NC(=O)OCc2ccccc2)/C(F)=C/[C@@H](C)C(=O)O)cc1 (stereo not given in full),0.86,inactive
COC(=O)c1c(C)cc(O)c(C)c1O,0.79,inactive
O=C1CC2(CCCC2)Oc2ccc(Cl)cc21,0.69,inactive
CC(C)Oc1ccc(CCC(=O)NNC(=S)NCc2ccccc2)cc1,1.13,inactive
CC(=O)N[C@H]1[C@H]([C@H](O)[C@H](O)CO)OC(C(=O)O)=C[C@@H]1O,0.87,inactive
CC(CO)(CO)NC(=O)c1ccc(=O)[nH]n1,0.94,inactive
COC(C[C@@H](O)C[C@H](O)[C@H](C)OCc1ccccc1)OC,0.91,inactive
COC(C[C@@H]1O[C@@H]1C(=O)[C@@H](C)OCc1ccccc1)OC,0.81,inactive
COc1ccc(NC(=O)CSc2ncnc3[nH]ncc23)cc1,1.02,inactive
CCOC(=O)c1ccc(NC(=O)c2c(NCc3ccccc3)[nH]c(=O)[nH]c2=O)cc1,0.87,inactive
O=C(NC(=O)N1CCSCC1)c1c(Cl)cccc1Cl,1,inactive
CNC(C)C#Cc1ccc2sc3cc(OC)c(OC)cc3c(=O)c2c1 (stereo not given),0.67,inactive

SMILES,fold increase,outcome
O=C(O)/C=C/c1ccc2c(c1)OCCO2,0.95,inactive
C[C@H](NC(=O)c1nc[nH]c1C(=O)N[C@@H](C)C(=O)OC(C)(C)C)C(=O)OC(C)(C)C,0.88,inactive
CNC(=S)NNC(=O)c1ccc(N(C)C)cc1,1.02,inactive
COc1ccc(CNC(=O)[C@@H]2CC=C[C@@H]3CCN(C4CC4)C(=O)[C@@H]32)cc1,0.88,inactive
CN=C1C=C/C(=N/N=c2\ccn(O)cc2C)C=C1C,1.05,inactive
Cc1ccccc1Nc1c(-c2ccccc2)nc2ncccn12,1.06,inactive
O=C1CCCC(O)=C1N=Nc1ccc(S(=O)(=O)N2CCOCC2)cc1,0.97,inactive
COC(C[C@@H]1O[C@@H]1C(=O)[C@H](C)OCc1ccccc1)OC,0.81,inactive
O=c1[nH]c(CSc2ccccc2)nc2c1oc1ccccc12,1.16,inactive
CCOC(=O)C1=NN(c2ccc(Cl)cc2)/C(=C/C2=NCCc3cc(OC)c(OC)cc32)S1,1.18,inactive
CCn1c2ccccc2c2cc(NC(=O)Nc3ccc([N+](=O)[O-])cc3C)ccc21,0.73,inactive
Cc1ccc(NC(=O)c2nc[nH]c2C(=O)N[C@@H](CCCCNC(=O)OC(C)(C)C)C(=O)OC(C)(C)C)cc1,0.74,inactive
C/C=C/C(=O)Nc1ccc(N2CCN(c3ccc(C(F)(F)F)cn3)CC2)nc1,0.88,inactive
CCC(=O)Nc1cccc(C2=NOC3(C2)C[C@@H](C(N)=O)N(C(=O)c2cc([N+](=O)[O-])cc([N+](=O)[O-])c2C)C3)c1 (stereo not given in full),1.3,inactive
CCCC[C@@H]1CN=C(N)N1CCCC,1.05,inactive
COC(C/C=C/C(=O)[C@@H](C)OCc1ccccc1)OC,0.77,inactive
Cn1ccnc1-c1nnn(-c2ccc(F)cc2)n1,1.06,inactive
CCOC(=O)c1cccc(NC(=O)c2ccc(F)cc2F)c1,0.77,inactive
O=C(N/N=C/c1ccccn1)c1cccnc1,1.05,inactive
COC(=O)C1=C[C@@H](C(=O)OC)[C@@H]2C3=C(C(=O)[C@]2(C)NC(=O)c2ccccc2)[C@H](C)n2c(=O)n(C)c(=O)n2[C@@H]3C1,0.77,inactive
C#CCOCCOCCOCCNc1nc(N2CCN(C(=O)C([C@@H](C)CC)n3cc(C(N)COC(=O)C(F)(F)F)nn3)CC2)nc(N2CCN(C(=O)[C@H](CCCCN)n3cc(C(N)CC(C)C)nn3)CC2)n1 (stereo not given in full),0.79,inactive
C=C(C)COc1ccc(-c2nc(N)ncc2-c2ccccc2OC)c(O)c1,0.94,inactive
COCCN(C(=S)Nc1cccc(Cl)c1C)C(C)c1ccco1 (stereo not given),1.01,inactive
Cc1cccc(Nc2nc(NCCO)nc(N3CCCC3)n2)c1,0.73,inactive
Cc1nnc(Nc2ccccc2F)s1,0.86,inactive
CC1(C)C2CC[C@]3(C)C(CC=C4[C@@H]5C[C@@](C)(CO)CC[C@]5(C(=O)O)CC[C@]43C)[C@@]2(C)CC[C@@H]1O (stereo not given in full),1.01,inactive
C=C(C)CNC(=S)Nc1ccc(S(=O)(=O)Nc2cnc3ccccc3n2)cc1,0.94,inactive
